# Results reported in PubChem BioAssay AID687001 (Broad Institute, 2013).
# Entries with a potency or affinity are not part of this list. Unmarked numbers belong to inactive results.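 The calls were made as follows: active = signal-lowering compounds whose fitted half-maximal concentration is at or below twice the top tested dose in every run; inconclusive = runs disagree, flat 30 to 70% inhibition, or poor curve fit; inactive = the rest.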
# Biological target: Protein S100-A4 (Homo sapiens) (UniProt P26447)
# Sequence (P26447 whole entry, looked up): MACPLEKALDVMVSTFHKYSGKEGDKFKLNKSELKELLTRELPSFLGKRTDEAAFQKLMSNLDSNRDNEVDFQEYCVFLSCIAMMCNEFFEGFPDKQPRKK
# Test: S100A4-myosin IIA binding inhibitor potency, dose response, biochemical, fluorescence polarization, cherry-picked hits (AID 687001);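 also: 0% = DMSO neutral control wells and -100% = TFP positive control wells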
# Conditions: FP, S100A4/TAMRA-myosin IIA peptide binding; series mostly up to 11 µM; activity change, negative = inhibition: at the top concentration
row,SMILES,"activity change, negative = inhibition"
1,CCOC(=O)N1CCN(C(=O)COc2ccc3oc4c(c3c2)CCCC4)CC1,0.733%
2,COc1ccccc1CNc1nc(C)c(C(C)=O)s1,-3.39%
3,CC(C)NC(=O)N(C)C[C@H]1Oc2ccc(NC(=O)CCCN(C)C)cc2C(=O)N([C@H](C)CO)C[C@H]1C,-0.211%
4,COc1cc(S(=O)(=O)N2CCOCC2)cc(C(=O)c2nccn2C)c1OC,-2.32%
5,COC(=O)c1c(NC(=O)CCN2CCOCC2)sc2c1CCCC2,-2.61%
6,O=C(C[C@H]1C[C@H]2c3cc(NC(=O)Cc4ccncc4)ccc3O[C@H]2[C@H](CO)O1)NCc1ccccn1,10.1%
7,C[C@H](CO)N1C[C@H](C)[C@H](CN(C)Cc2ccccc2)Oc2ccc(NS(=O)(=O)c3ccccc3)cc2CC1=O,3.85%
8,O=C(NCCN1CCOCC1)c1ccc(/C=C2\Sc3ccccc3N(Cc3ccccc3F)C2=O)cc1,-4.52%
9,C[C@@H]1CN([C@H](C)CO)C(=O)c2cc(N(C)C)ccc2O[C@@H](C)CCCCO[C@@H]1CN(C)C(=O)NC1CCCCC1,18.6%
10,CNC[C@@H]1Oc2ccc(NC(=O)Nc3cccc4ccccc34)cc2C(=O)N([C@H](C)CO)C[C@@H]1C,0.263%
11,CC(C)OCCCNC(=O)c1ccccc1NC(=O)C1=CSCCO1,-5.74%
12,O=C(NCCc1ccncc1)Nc1ccc(F)cc1,12.1%
13,CCCN1C[C@H](C)[C@H](OC)CN(C)C(=O)c2cc(NC(=O)NC3CCCCC3)ccc2OC[C@@H]1C,0.083%
14,CC1CC(C)CN(CCCNC(=O)c2cc3c(s2)-c2ccccc2OC3)C1 (stereo not given),-2.12%
15,CO[C@H]1CN(C)C(=O)c2cc(NC(=O)Nc3ccc(C(F)(F)F)cc3)ccc2OC[C@H](C)NC[C@H]1C,2.47%
